Measured values taken from the supplement of paper PMC4466140.

Assays:
Experiment in all cases: SPOT peptide array binding signal intensity (averaged, normalized) (arbitrary units (background-subtracted, floor 0; scale differs between SH3 domains)); higher = stronger binding of the SH3 domain to the peptide
[1] = target: AgAbp1
Outline: (§1)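 SH3 domains from four yeast species were expressed as GST fusions in E. coli BL21(DE3) and purified on glutathione Sepharose. Each was incubated at 10 μg/ml overnight at 4°C in TBS-based blocking buffer on cellulose membranes bearing synthetic 15-mer peptides, in which serines replaced cysteines. Bound protein was detected with anti-GST antibody, an HRP anti-mouse secondary and luminol, then imaged and quantified with Genespotter. The binding signal is the normalized, background-subtracted spot intensity averaged over replicates, in arbitrary units that are not the same from one domain to another.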

[2] = target: AgBbc1
Outline: as §1

[3] = target: AgBem1-D1
Outline: as §1

[4] = target: AgBzz1-D1
Outline: as §1

[5] = target: AgBzz1-D2
Outline: as §1

[6] = target: AgCyk3
Outline: as §1

[7] = target: AgFus1
Outline: as §1

[8] = target: AgHof1
Outline: as §1

[9] = target: AgHse1
Outline: as §1

[10] = target: AgLsb1
Outline: as §1

[11] = target: AgLsb4
Outline: as §1

[12] = target: AgMyo5
Outline: as §1

[13] = target: AgNbp2
Outline: as §1

[14] = target: AgRvs167
Outline: as §1

[15] = target: AgSho1
Outline: as §1

[16] = target: AgSla1-D1-D2
Outline: as §1

[17] = target: AgSla1-D3
Outline: as §1

[18] = target: CaAbp1-D1
Outline: as §1

[19] = target: CaAbp1-D2
Outline: as §1

[20] = target: CaBbc1
Outline: as §1

[21] = target: CaBem1-D1
Outline: as §1

[22] = target: CaBzz1-D1
Outline: as §1

[23] = target: CaBzz1-D2
Outline: as §1

[24] = target: CaCyk3
Outline: as §1

[25] = target: CaFus1
Outline: as §1

[26] = target: CaHof1
Outline: as §1

[27] = target: CaHse1
Outline: as §1

[28] = target: CaLsb1
Outline: as §1

[29] = target: CaLsb4
Outline: as §1

[30] = target: CaMyo5
Outline: as §1

[31] = target: CaNbp2
Outline: as §1

[32] = target: CaRvs167
Outline: as §1

[33] = target: CaRvs167-3
Outline: as §1

[34] = target: CaSho1
Outline: as §1

[35] = target: CaSla1-D1-D2
Outline: as §1

[36] = target: CaSla1-D3
Outline: as §1

[37] = target: ScAbp1
Outline: as §1

[38] = target: ScBbc1
Outline: as §1

[39] = target: ScBem1-D1
Outline: as §1

[40] = target: ScBzz1-D1
Outline: as §1

[41] = target: ScBzz1-D2
Outline: as §1

[42] = target: ScCyk3
Outline: as §1

[43] = target: ScFus1
Outline: as §1

[44] = target: ScHof1
Outline: as §1

[45] = target: ScHse1
Outline: as §1

[46] = target: ScLsb1
Outline: as §1

[47] = target: ScLsb2
Outline: as §1

[48] = target: ScLsb3
Outline: as §1

[49] = target: ScLsb4
Outline: as §1

[50] = target: ScMyo3
Outline: as §1

[51] = target: ScMyo5
Outline: as §1

[52] = target: ScNbp2
Outline: as §1

[53] = target: ScPex13
Outline: as §1

[54] = target: ScRvs167
Outline: as §1

[55] = target: ScSho1
Outline: as §1

[56] = target: ScSla1-D1-D2
Outline: as §1

[57] = target: ScSla1-D3
Outline: as §1

[58] = target: SpAbp1-D1
Outline: as §1

[59] = target: SpBbc1
Outline: as §1

[60] = target: SpBzz1-D1
Outline: as §1

[61] = target: SpBzz1-D2
Outline: as §1

[62] = target: SpCyk3
Outline: as §1

[63] = target: SpHof1
Outline: as §1

[64] = target: SpHof1-2
Outline: as §1

[65] = target: SpHof1-3
Outline: as §1

[66] = target: SpHse1
Outline: as §1

[67] = target: SpLsb1
Outline: as §1

[68] = target: SpLsb4
Outline: as §1

[69] = target: SpMyo1
Outline: as §1

[70] = target: SpNbp2
Outline: as §1

[71] = target: SpPex13
Outline: as §1

[72] = target: SpRvs167
Outline: as §1

[73] = target: SpSla1-D1-D2
Outline: as §1

[74] = target: SpSla1-D3
Outline: as §1

Measured: SPOT peptide array binding signal intensity

QPWTDQFEKLEKEVS
15.5: [66]
0.75: [51]
11: [41]
1.33: [32]
67: [45]
0.167: [14]
15: [3]
0.5: [26] | [28] | [33] | [50]
16.2: [57]
4.75: [38]
23: [31]
26: [9]
1: [37] | [54]
≤ 0: [1] | [2] | [4] | [7] | [8] | [10] | [11] | [13] | [15] | [16] | [17] | [18] | [19] | [21] | [22] | [23] | [24] | [25] | [27] | [29] | [30] | [34] | [35] | [36] | [39] | [42] | [43] | [44] | [46] | [47] | [48] | [52] | [55] | [56] | [58] | [60] | [61] | [62] | [63] | [64] | [65] | [67] | [68] | [69] | [70] | [71] | [72] | [74]
22: [5]
3: [49] | [73]
3.5: [20]
181: [53]
21: [40]
1.5: [6] | [12] | [59]
